Experimental findings from PubChem BioAssay (NCATS) are described below.

Several values for one entry are separate records, joined by “and”; a condition that tells them apart may be missing. Identical values can stand only once. Records with an inconclusive call do not appear. Some compounds were tested as several samples or in several runs, with calls that do not always agree. Activity calls are given as the source filed them. Unless noted, the call rests on the fitted dose curve; in most records, active means well fitted curve in the direction sought with a large enough effect; inconclusive means small, poorly fitted or top-dose-only effect, or another doubt; inactive means no such curve, though single readings can be large; an effect the other way counts as inactive or inconclusive.

The target in assay [1] is Voltage-gated inwardly rectifying potassium channel KCNH2 (Homo sapiens) (UniProt Q12809). Kind of assay: qHTS Assay for Small Molecule Inhibitors of the Human hERG Channel Activity (AID 588834).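 Further: top concentration of the series differs between compounds; on the % scale 0 is the no-effect control and ±100 the full control effect; lower thallium flux fluorescence means stronger hERG block; nearly all actives have a fitted effect of over 50% in size.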 The gist of the method: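 Concentration-response qHTS measuring drop in thallium-sensitive dye signal. U2OS cells carrying BacMam hERG; compound exposure ~10 min, then stimulation buffer and 2 min read at 1 sec intervals.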
Sequence of Voltage-gated inwardly rectifying potassium channel KCNH2 (Homo sapiens) (Q12809 whole entry, looked up): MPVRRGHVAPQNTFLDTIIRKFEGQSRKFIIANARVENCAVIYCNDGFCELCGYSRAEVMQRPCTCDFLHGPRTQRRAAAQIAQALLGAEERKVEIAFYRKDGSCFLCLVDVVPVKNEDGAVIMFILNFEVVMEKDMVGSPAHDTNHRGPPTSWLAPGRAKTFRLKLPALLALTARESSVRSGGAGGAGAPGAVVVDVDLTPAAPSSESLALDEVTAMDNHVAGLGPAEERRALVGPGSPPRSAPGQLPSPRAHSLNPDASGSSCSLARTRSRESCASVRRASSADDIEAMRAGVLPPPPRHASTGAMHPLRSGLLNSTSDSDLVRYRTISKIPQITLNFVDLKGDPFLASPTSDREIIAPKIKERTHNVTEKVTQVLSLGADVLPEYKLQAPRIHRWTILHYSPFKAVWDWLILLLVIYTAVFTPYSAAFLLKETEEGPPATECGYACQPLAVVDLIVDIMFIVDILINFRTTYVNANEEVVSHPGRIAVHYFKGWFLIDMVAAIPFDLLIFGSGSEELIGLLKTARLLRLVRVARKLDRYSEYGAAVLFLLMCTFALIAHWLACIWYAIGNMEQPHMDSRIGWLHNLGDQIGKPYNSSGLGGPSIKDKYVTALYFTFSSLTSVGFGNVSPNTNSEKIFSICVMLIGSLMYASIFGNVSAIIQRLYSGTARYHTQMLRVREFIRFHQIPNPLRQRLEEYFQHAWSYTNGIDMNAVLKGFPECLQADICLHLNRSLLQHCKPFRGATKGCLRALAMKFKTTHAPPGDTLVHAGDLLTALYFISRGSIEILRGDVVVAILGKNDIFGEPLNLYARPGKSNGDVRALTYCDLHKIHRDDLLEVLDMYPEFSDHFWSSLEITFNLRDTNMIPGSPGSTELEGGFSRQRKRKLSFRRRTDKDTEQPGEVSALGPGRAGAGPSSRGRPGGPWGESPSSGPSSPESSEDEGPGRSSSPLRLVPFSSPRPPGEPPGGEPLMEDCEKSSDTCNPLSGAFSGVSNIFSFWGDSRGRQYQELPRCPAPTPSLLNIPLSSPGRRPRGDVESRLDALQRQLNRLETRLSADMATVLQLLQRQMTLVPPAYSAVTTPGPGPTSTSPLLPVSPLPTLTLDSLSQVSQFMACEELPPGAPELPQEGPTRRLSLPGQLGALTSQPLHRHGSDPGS
A general note: qHTS replaces the single test concentration by a dilution series.

The target in assay [2] is Luciferin 4-monooxygenase (Photinus pyralis) (UniProt P08659). Kind of assay: Biochemical firefly luciferase enzyme assay for NPC (AID 624030). Further: nearly all actives have a fitted effect of over 70% in size. Further: potency means the concentration at half of the fitted maximal effect. In outline:
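Direct inhibition of firefly luciferase enzyme (10 nM final, 50 mM Tris Acetate) assessed by luminescence within 5 minutes. Percent activity scaled between DMSO and PTC124 positive control, with concentration-effect curves classified by fit quality and response.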

Assay [3] can be described thus: S16 Schwann cell viability assay (CellTiter-Glo assay) (AID 624031).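 Further: plate controls were DMSO-treated cells for no effect and cell-free wells for full effect; nearly all actives have a fitted effect of over 70% in size.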 The gist of the method:
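Native S16 Schwann cells (rat), serum-containing medium, overnight attachment then 24 h drug exposure at 37 °C/5% CO2. CellTiter-Glo ATP signal; normalized to cell-free and vehicle wells.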
A general note: ATP-based viability assays read luminescence as a measure of living cells.

The target of assay [4] is Glutaminase kidney isoform, mitochondrial (Homo sapiens) (UniProt O94925). In words: qHTS for Inhibitors of Glutaminase (GLS): LOPAC Validation (AID 624146). Further: nearly all actives have a fitted effect of over 60% in size. Further: potency means the concentration at half of the fitted maximal effect. The gist of the method: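 Two-point fluorescence kinetic (t0, 30 min RT) for hKGA; glutamate detected via glutamate oxidase–HRP–Amplex Red. Substrate: 1 mM L-glutamine solution; buffer 45 mM KH2PO4, pH 8.2.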
Sequence of Glutaminase kidney isoform, mitochondrial (Homo sapiens) (O94925 whole entry, looked up, canonical isoform): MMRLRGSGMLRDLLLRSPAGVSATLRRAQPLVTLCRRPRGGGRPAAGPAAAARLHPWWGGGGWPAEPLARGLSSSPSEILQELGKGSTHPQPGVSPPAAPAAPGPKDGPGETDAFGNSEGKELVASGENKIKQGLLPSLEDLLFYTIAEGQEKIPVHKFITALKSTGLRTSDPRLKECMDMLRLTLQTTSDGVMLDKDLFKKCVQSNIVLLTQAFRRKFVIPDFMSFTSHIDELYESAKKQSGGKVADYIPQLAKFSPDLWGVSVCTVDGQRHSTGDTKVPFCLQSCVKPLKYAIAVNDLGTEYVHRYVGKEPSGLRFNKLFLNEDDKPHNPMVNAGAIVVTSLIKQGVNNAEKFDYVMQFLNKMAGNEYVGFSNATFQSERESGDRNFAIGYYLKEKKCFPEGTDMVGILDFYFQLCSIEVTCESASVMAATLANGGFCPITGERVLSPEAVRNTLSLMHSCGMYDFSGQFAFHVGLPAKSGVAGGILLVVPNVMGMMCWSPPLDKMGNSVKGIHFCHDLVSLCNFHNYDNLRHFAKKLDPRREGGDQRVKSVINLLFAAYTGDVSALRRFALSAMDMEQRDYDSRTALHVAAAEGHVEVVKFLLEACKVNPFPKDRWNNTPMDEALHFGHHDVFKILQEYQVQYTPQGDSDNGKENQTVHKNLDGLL
A short description of assay [5]: qHTS of Trypanosoma Brucei Inhibitors: LOPAC Validation (AID 624147). Further: 0% is about no effect. The gist of the method:
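In this concentration-response screen, enzyme-free wells defined baseline while DMSO plates tracked drift. Each reaction combined TbPYK, substrate, compound and 130 uM ADP for 45 min at room temperature. Kinase-Glo Plus luminescence gave the signal.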

The target of assay [6] is Glucagon-like peptide 1 receptor (Homo sapiens) (UniProt P43220). In words: qHTS of GLP-1 Receptor Agonists: LOPAC Validation (AID 624148).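 Further: luminescence from a luciferase reporter switched on by cAMP; 0% is about no effect; higher luminescence signal means agonism.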 In outline:
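Agonism scored as increased luciferase luminescence driven by cAMP in HEK293 clones carrying GLP-1R. Cells settled 12 hours, received compound for 4-6 hr at 37 deg C, 5% CO2, and were read after 12 min detection reagent at RT.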

Assay [7] is described as follows: qHTS of Nrf2 Activators: LOPAC Validation (AID 624149). Further: 0% is about no effect. In outline:
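ARE reporter activation measured in AREc32 firefly luciferase cells after 24 hr compound exposure; Steady-Glo luminescence.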

The target of assay [8] is Retinoic acid receptor RXR-alpha (Homo sapiens) (UniProt P19793). In words: qHTS assay for small molecule antagonists of retinoid X receptor alpha signaling (AID 588546; active means well fitted inhibition curve with a large enough effect in the signal ratio, with a control signal flat, not every such curve was filed as active; the % refers to the signal ratio;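 further: cells stimulated with 9-cis-retinoic acid as agonist; on the % scale 0 is the no-effect control and ±100 the full control effect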). The conditions noted are these: HEK293T RXRa-UAS-bla, beta-lactamase ratio, antagonist mode. In outline:
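Beta-lactamase reporter inhibition, read as CCF4 fluorescence ratio (ex 405, em 460/530 nm) after 2 h at RT. HEK293T UAS-bla cells, 2500/well, were stimulated with 9-cis-RA at 500 or 100 nM final alongside test compound for 18 h at 37 C.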

Assay [9] deals with Thyroid hormone receptor beta (Homo sapiens) (UniProt P10828). Kind of assay: qHTS assay for small molecule antagonists of thyroid hormone receptor beta signaling (AID 588547; active means well fitted inhibition curve with a large enough effect in the signal ratio, with a control signal flat, not every such curve was filed as active; the % refers to the signal ratio;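 further: cells stimulated with 0.4 nM T3 agonist during compound exposure; on the % scale 0 is the no-effect control and ±100 the full control effect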). Conditions: TR-UAS-bla HEK293, beta-lactamase ratio, antagonist mode, 18 h. In outline: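 Inhibition of T3-driven (0.4nM final) beta-lactamase reporter activity was measured over 0.59 nM to 92 uM compound after 18 h at 37 C. The cells were GripTite HEK293 TR-UAS-bla in charcoal/dextran-stripped serum, with CCF4 ratio read-out and IC50 from Hill fits.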
Sequence of Thyroid hormone receptor beta (Homo sapiens) (P10828 whole entry, looked up): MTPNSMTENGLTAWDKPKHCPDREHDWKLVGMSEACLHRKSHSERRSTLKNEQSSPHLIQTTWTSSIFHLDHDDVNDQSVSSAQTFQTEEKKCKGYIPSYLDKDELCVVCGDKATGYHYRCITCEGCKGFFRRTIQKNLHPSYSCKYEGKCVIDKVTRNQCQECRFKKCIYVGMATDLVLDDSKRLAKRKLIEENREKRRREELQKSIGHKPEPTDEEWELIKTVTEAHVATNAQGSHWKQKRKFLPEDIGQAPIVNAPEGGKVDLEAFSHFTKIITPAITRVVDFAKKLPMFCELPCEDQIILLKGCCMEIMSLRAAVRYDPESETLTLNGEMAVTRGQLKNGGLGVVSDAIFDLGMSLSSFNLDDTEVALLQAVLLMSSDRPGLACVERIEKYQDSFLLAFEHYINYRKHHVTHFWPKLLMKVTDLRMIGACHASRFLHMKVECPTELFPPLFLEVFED

Assay [10] can be described thus: qHTS assay for small molecule agonists of the antioxidant response element (ARE) signaling pathway (AID 651741; active means well fitted activation curve with a large enough effect in the signal ratio; the % refers to the signal ratio; further: potency means the concentration at half of the fitted maximal effect; on activation: % of control where 0% means no effect). In outline: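 Seeding 2,000 ARE-bla HepG2 cells per well preceded a 5 h incubation at 37 C/5% CO2 and a 16 h compound exposure at 37 C. Beta-lactamase reporter activity was then quantified by fluorescence after 2 h with LiveBLAzer B/G FRET substrate.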

Assay [11] can be described thus: qHTS assay for small molecule activators of the p53 signaling pathway (AID 651743; active means well fitted activation curve with a large enough effect in the signal ratio, not every such curve was filed as active; the % refers to the signal ratio; further: % of control where 0% means no effect). The conditions noted are these: HCT-116 p53RE-bla, beta-lactamase FRET ratio, 16 h; stronger effect = higher value. In outline: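 Screen for p53 pathway agonists uses stably transfected p53RE-bla HCT-116 cells, 4,000 per well, treated 16 h at 37 C with compounds in DMSO.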
The nature of assay [12]: qHTS assay for small molecule activators of the nuclear factor-kappa B (NF-kB) signaling pathway (AID 651749; active means well fitted activation curve with a large enough effect in the signal ratio; the % refers to the signal ratio; further: % of control where 0% means no effect). Conditions: NF-kB-bla ME-180 cells, beta-lactamase FRET ratio, 16 h; stronger effect = higher value. The gist of the method: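 Stably transfected ME-180 line; NF-kB response element upstream of beta-lactamase. Treatment: compound or DMSO, 16 hr. Detection: fluorescent FRET substrate.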

Assay [13] is described as follows: S16 Schwann cell PMP22 intronic element beta-lactamase assay (AID 624044; calls by dose curve; further: potency means the concentration at half of the fitted maximal effect; nearly all actives have a fitted effect of over 15% in size). The gist of the method: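 Rat S16 Schwann cells with beta-Lac driven by a PMP22 intronic element, compound-treated 24 h at 37 °C. LiveBLAzer FRET B/G read: 460 nm normalized to potassium clavulanate vs DMSO; 535 nm FRET as viability; concentration-effect curves classified.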
Assay [14] can be described thus: Cytotoxicity counterscreen for NFkB agonists and antagonists (AID 624476).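 Further: potency means the concentration at half of the fitted maximal effect; cells exposed to compound for 48 hours.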
Assay [15] can be described thus: qHTS Assay for Identification of Small Molecule Agonists for NFkB Signaling Pathway. (AID 624478).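 Further: compounds tested together with TNF alpha at its EC50 of 10 pM; 0% is about no effect.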 In outline:
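Cells carrying an NFkB response element-driven beta-lactamase gene are co-treated with compound and 10 pM TNF alpha for 5 h, and reporter activity is then read as 460 and 530 nm fluorescence.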

The nature of assay [16]: qHTS Assay for Identification of Small Molecule Antagonists for NFkB Signaling Pathway. (AID 624479; calls by dose curve;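 further: pathway stimulated with TNF alpha; potency means the concentration at half of the fitted maximal effect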).
Assay [17] in a line: Cell Proliferation Assay against the TMD8 Cell Line (AID 651645).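 Further: cells exposed to compound for 48 h before reading.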 The conditions noted are these: TMD8 DLBCL cell line proliferation/viability; at 46.1 µM (top of the series) unless noted. In outline: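 Luminescent ATP read-out (CellTiter-Glo, 15 min RT) after 48 h compound exposure of log-growing TMD8 cells at 37C; percent activity scaled between DMSO as 100% and 9.2 uM bortezomib final as 0%.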

Assay [18] is described as follows: Cell Proliferation Assay against the HBL1 Cell Line (AID 651646).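 Further: cells exposed to compound for 48 h before reading.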 The conditions noted are these: HBL1 DLBCL cells; at 46.1 µM (top of the series) unless noted. In outline:
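Luminescent ATP read-out (CellTiter-Glo) after 48 h compound exposure of HBL1 cells at 37 °C; percent activity was scaled between DMSO as 100% and 9.2 uM bortezomib (final) as 0%.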

Sequence of Luciferin 4-monooxygenase (Photinus pyralis) (P08659 whole entry, looked up): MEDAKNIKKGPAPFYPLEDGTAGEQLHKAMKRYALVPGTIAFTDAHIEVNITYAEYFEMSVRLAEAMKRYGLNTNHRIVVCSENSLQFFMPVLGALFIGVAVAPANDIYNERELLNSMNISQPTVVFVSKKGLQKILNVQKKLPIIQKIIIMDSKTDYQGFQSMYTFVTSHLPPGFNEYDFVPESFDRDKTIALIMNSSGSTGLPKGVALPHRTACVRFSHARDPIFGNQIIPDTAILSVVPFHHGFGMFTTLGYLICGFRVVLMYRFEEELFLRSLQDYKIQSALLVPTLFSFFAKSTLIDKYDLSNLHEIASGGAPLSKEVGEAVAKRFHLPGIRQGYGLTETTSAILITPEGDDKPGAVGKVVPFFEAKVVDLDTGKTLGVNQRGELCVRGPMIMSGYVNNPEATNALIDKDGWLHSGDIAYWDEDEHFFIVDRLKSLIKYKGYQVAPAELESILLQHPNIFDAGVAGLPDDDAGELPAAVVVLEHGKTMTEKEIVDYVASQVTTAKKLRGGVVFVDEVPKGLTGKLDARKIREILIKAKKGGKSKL
Sequence of Retinoic acid receptor RXR-alpha (Homo sapiens) (P19793 whole entry, looked up): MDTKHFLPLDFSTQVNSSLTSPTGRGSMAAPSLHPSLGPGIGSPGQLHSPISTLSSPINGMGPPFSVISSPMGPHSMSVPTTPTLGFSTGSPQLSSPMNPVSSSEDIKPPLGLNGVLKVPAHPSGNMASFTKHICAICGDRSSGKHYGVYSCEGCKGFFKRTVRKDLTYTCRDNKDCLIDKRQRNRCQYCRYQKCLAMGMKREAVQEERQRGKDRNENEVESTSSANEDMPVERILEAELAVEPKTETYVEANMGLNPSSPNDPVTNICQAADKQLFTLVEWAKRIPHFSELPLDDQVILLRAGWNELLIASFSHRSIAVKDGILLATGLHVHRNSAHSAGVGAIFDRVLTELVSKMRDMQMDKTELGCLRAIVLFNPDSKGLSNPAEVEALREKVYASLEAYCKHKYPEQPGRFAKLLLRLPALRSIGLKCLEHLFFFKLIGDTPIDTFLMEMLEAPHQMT
Sequence of Glucagon-like peptide 1 receptor (Homo sapiens) (P43220 whole entry, looked up): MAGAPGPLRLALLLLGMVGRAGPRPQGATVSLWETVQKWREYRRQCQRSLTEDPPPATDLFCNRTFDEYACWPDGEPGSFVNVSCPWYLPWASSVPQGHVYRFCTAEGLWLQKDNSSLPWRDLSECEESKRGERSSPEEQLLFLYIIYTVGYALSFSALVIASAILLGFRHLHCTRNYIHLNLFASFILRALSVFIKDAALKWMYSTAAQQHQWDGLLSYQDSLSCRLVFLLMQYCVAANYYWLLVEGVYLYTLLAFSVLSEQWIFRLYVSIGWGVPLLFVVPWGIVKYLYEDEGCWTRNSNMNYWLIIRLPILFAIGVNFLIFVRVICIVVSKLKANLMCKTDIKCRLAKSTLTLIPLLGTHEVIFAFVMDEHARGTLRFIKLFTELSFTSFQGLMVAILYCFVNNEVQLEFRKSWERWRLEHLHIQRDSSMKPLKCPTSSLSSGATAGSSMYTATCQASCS

Regarding `COc1ccccc1N1CCN(CCCNc2cc(=O)n(C)c(=O)n2C)CC1`, the Potency result in assay [1], in assay [2], in assay [3] and in assay [4] was “inactive” throughout. The outcome in assay [5], in [6] and in assay [7] was inactive.

As for `CC(=O)N[C@@H](CS)C(=O)O`, the max response in assay [8] is 2.12% (inactive). The activity change % (negative = inhibition) in assay [9] is -10.2% (inactive). The Potency entry in assay [1], in assay [2], in assay [3], in assay [4] and in assay [10] was “inactive” in each case. Besides, the compound was called inactive in [5], in [6] and in assay [7]. For the same compound, in assay [11], the activation is 0.943% (inactive).

As for `CCn1cc(C(=O)O)c(=O)c2ccc(C)nc21`, the max response in assay [8] is -0.374% (inactive) and 6.98% (inactive). The activity change % (negative = inhibition) in [9] is 17.4% (inactive) and 3.09% (inactive). Besides, the Potency entry in assay [2], in assay [3], in assay [4] and in assay [10] was “inactive” throughout. The compound was called inactive in [5] and in assay [6]. Moreover, the activation in assay [12] was -0.653% (inactive) and -1.68% (inactive).

On to `CCCCC1C(=O)N(c2ccccc2)N(c2ccccc2)C1=O`, for which the max response in [8] was 0.963% (inactive) and -0.138% (inactive). In addition, the activity change % (negative = inhibition) in assay [9] is 6.78% (inactive). The Potency entry in assay [1], in assay [2], in [3], in assay [4] and in assay [10] was “inactive” in each case. The compound was called inactive in assay [5], in assay [6] and in assay [7]. Also, the activation in [12] was -1.5% (inactive) and -1.29% (inactive).

Take `O=C1NC(=O)C(c2ccccc2)(c2ccccc2)N1`: the max response in assay [8] is 15.9% (inactive) and 2.5% (inactive) and -5.42% (inactive). Also, in [9], the activity change % (negative = inhibition) is -1.15% (inactive) and 6.61% (inactive). The Potency result in assay [1], in [2], in [3] and in assay [4] was “inactive” each time. The result in [5], in [6] and in assay [7] was inactive. In [10], the Potency was 34.4 µM (active) and inactive.

Take `CC1=C(/C=C/C(C)=C/C=C/C(C)=C/C(=O)Nc2ccc(O)cc2)C(C)(C)CCC1`: the Potency result in assay [1], in assay [2] and in [3] was “inactive” each time. The Potency in assay [13] is 11.2 µM (active); in [4], 12.6 µM (active); in assay [14], 20.9 µM (active); in assay [16] it was 21.1 µM (active). Besides, the compound was classed as inactive in assay [5], in assay [6], in [7] and in assay [15]. Also, the viability (% of control) in assay [17] was 7.34%. For the same compound, the viability, percent of control in [18] was 0.102%.

In the case of `CCN1CCC[C@H]1CNC(=O)c1cc(S(N)(=O)=O)ccc1OC`, the Potency result in assay [1], in assay [2], in assay [3] and in assay [4] was “inactive” throughout. For the same compound, the result in [5], in assay [6] and in assay [7] was inactive.

Turning to `CC(C(=O)O)c1ccc(-c2ccccc2)c(F)c1` (stereo not drawn), the Potency result in assay [1] was “inactive”.

For `O=c1c(-c2ccc(O)cc2)coc2cc(O)ccc12`, the max response in assay [8] was 8.82% (inactive) and -46% (inactive). Moreover, in assay [9], the activity change % (negative = inhibition) was 20.4% (inactive). Further, the Potency entry in [1] and in [4] was “inactive” throughout. Besides, the call in [5], in assay [6] and in [7] was inactive. Moreover, the Potency in assay [10] is 27.3 µM (active) and 42.2 µM (active). In addition, the activation is -1.55% (inactive) and 1.43% (inactive) in [11]; -0.613% (inactive) and -0.223% (inactive) in assay [12].

For the compound `CC(=O)O[C@]1(C(C)=O)CC[C@H]2[C@@H]3C=C(Cl)C4=CC(=O)[C@@H]5C[C@@H]5[C@]4(C)[C@H]3CC[C@@]21C`, in [9], the activity change % (negative = inhibition) was 13.7% (inactive) and 12.8% (inactive). For the same compound, the Potency entry in assay [1], in assay [2], in assay [3] and in assay [4] was “inactive” throughout. Moreover, the compound was called inactive in [5], in assay [6] and in [7]. For the same compound, in assay [10], the Potency was 54.5 µM (active) and 42.2 µM (active). Also, the activation in assay [12] is -2.59% (inactive) and -0.559% (inactive).

With `O=c1cc(-c2ccc(O)cc2)oc2cc(O)cc(O)c12`, the activity change % (negative = inhibition) in assay [9] is -28.1% (inactive). Further, the Potency entry in assay [1] and in assay [4] was “inactive” each time. In addition, the call in assay [5], in assay [6] and in assay [7] was inactive. Also, the Potency in assay [10] was 24.3 µM (active) and 33.5 µM (active).

As to `O=C(O)Cc1cccc2ccccc12`, the max response in [8] was 3.25% (inactive) and 2.98% (inactive). The activity change % (negative = inhibition) in [9] was 9.53% (inactive) and -11.8% (inactive). For the same compound, the Potency entry in assay [1], in assay [2], in [3] and in [10] was “inactive” in each case. Besides, the activation was -2.96% (inactive) and -4.77% (inactive) in [11]; -0.417% (inactive) and -0.959% (inactive) in assay [12].

With `O=C(O)c1cc(-c2ccccc2)nc2ccccc12`, the max response in assay [8] was -7.59% (inactive). Further, the activity change % (negative = inhibition) in assay [9] is 5.82% (inactive). Also, the Potency entry in [1] and in assay [3] was “inactive” throughout. Moreover, the Potency in [2] was 18.6 µM (active). The values for the activation in [11] and in assay [12] were -1.06% (inactive) and -3.75% (inactive), respectively.

`O=C(O)CCc1nc(-c2ccccc2)c(-c2ccccc2)o1`: the Potency result in assay [1], in assay [2], in [3] and in assay [4] was “inactive” each time. For the same compound, the call in assay [5] and in assay [6] was inactive.

`O=c1c(O)c(-c2ccc(O)cc2)oc2cc(O)cc(O)c12`: in assay [9], the activity change % (negative = inhibition) is 0.335% (inactive) and 4.17% (inactive). The Potency in assay [10] is 21.7 µM (active). The activation was 2.31% (inactive) and 6.56% (inactive) in assay [11]; -2.22% (inactive) and -4.27% (inactive) in assay [12].

Consider `CCCNC(=O)NS(=O)(=O)c1ccc(Cl)cc1`, for which, in assay [8], the max response was 15% (inactive) and -16.7% (inactive). Further, the activity change % (negative = inhibition) in assay [9] was 15.7% (inactive) and -17.5% (inactive). Further, the Potency entry in [1], in [2], in assay [3], in [4] and in assay [10] was “inactive” each time. Besides, the call in [5], in assay [6] and in assay [7] was inactive. Moreover, the activation was -1.07% (inactive) and -0.555% (inactive) in assay [11]; -1.46% (inactive) and -0.938% (inactive) in assay [12].
